Hit rate of the full screen: of about 58,000 compounds, about 3,400 (5.9%) were called active. The sample holds actives, similar compounds and a random draw of the others, so the mix is not that of the screen. Values without a mark were called inactive.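 The calls were made as follows: active = luminescence count or its row- and column-corrected plate score outside the 99.7% band of the plate's sample wells, on either side; inactive = the rest.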
molecular target: D(1A) dopamine receptor (Homo sapiens) (UniProt P21728); test: D1 CRE-luciferase signal change, two-sided – cell-based, HEK293 D1, dopamine EC30, D1 allosteric modulator project, primary screen (AID 641); settings: dopamine EC30 potentiation, at 10 µM, actives deviate in either direction
Sequence (P21728 whole entry, looked up): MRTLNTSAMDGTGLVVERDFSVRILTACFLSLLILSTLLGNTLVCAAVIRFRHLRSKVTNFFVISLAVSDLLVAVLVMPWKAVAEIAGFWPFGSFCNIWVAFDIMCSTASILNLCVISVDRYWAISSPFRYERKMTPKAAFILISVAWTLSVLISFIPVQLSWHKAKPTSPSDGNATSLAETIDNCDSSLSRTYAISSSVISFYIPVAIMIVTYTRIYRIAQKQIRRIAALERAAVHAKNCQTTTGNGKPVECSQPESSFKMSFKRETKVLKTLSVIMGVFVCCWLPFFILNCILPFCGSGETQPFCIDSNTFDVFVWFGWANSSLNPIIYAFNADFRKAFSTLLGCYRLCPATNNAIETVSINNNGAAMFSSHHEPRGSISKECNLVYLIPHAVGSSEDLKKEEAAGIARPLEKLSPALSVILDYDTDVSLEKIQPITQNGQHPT

Row | Structure (SMILES) | B-score
1 | N#Cc1nc(Cc2ccccc2)oc1NCCc1ccccc1 | 4.08 (active)
2 | C=C(C)Cn1c(N2CCN(CC)CC2)nc2c1c(=O)[nH]c(=O)n2C | 0.264
3 | COc1ccc2[nH]c(=O)c(CN(CC3CCCO3)C(=O)Nc3ccccc3)cc2c1 (stereo unspecified) | -0.175
4 | COc1ccc(-c2nnn(Cc3nc(N)nc(N4CCCCC4)n3)n2)cc1 | 5 (active)
5 | O=C(CCCCn1c(=O)[nH]c2ccccc2c1=O)NCc1ccc2c(c1)OCO2 | 0.766
6 | CC(=O)Nc1ccc(S(=O)(=O)N2CCCC2C(=O)O)cc1 (stereo unspecified) | -0.232
7 | O=C(Cn1cnc2c(nnn2Cc2ccc(F)cc2)c1=O)NCc1ccc2c(c1)OCO2 | -1.24
8 | COc1cc(NS(=O)(=O)c2ccccc2)ccc1-n1nc(C)cc1C | -0.763
9 | Cc1ccc(S(=O)(=O)N2CC(=O)Nc3ccccc32)cc1C | 0.0538
10 | C/C(=C\C(=O)c1cccnc1)Nc1ccc(C)c(C)c1 | 0.381
11 | CCCC(C(=O)N1CCOCC1)N1C(=O)C2C3C=CC(C3)C2C1=O (stereo unspecified) | -0.388
12 | CC1(C)CC(=O)NC=C(c2ccccc2)C1 | -0.105
13 | N#Cc1nc(-c2ccc(OCc3ccccc3)cc2)oc1NCCCN1CCOCC1 | -0.727
14 | COc1ccc(S(=O)(=O)N2CCN(c3ncnc4c(-c5ccccc5)nsc34)CC2)cc1 | -0.0486
15 | CCn1ncc(C2=NOC(C(=O)Nc3ccccc3C(=O)OC)C2)c1C (stereo unspecified) | 13.2 (active)
16 | CCOc1cccc(NC(=O)CC#N)c1 | -0.00988
17 | CC(=O)Nn1cc2c(=O)n(C)c(=O)n(C)c2c1 | 0.00279
18 | CCCCc1nc2ccccc2c(=O)n1NC(=O)c1c(O)c2cccc3c2n(c1=O)CC3 | -0.934
19 | CCc1nc(Nc2ccc3nccnc3c2)c2oc3ccccc3c2n1 | -1.78
20 | C=C1c2cc(CC)ccc2NC(=O)N1c1ccc(C)cc1 | -1.84
21 | COc1ccc(OC)c(C(c2nnnn2C(C)(C)C)N2CCc3ccccc3C2)c1 (stereo unspecified) | -4.02 (active)
22 | CCOc1ccccc1Oc1cn[nH]c1-c1ccc(OC)cc1O | -0.51
23 | O=C(CSc1nc2ncccc2[nH]1)Nc1ccc2c(c1)OCCO2 | 0.287

Row | Structure (SMILES) | B-score
24 | CCc1nnc(NC(=O)c2cccs2)s1 | -1.13
25 | O=C(NCc1ccco1)c1cnn2c(C(F)(F)F)cc(-c3ccco3)nc12 | 4.37 (active)
26 | Cc1ccc(C2CC(c3cccc(Br)c3)n3nc(N)nc3N2)cc1 (stereo unspecified) | 9.49 (active)
27 | Cc1cc(NC(=O)CN2CCCCC2C)nc2c1c(=O)oc1ccccc12 (stereo unspecified) | -0.0379
28 | CC(C)(C)c1nc(NCC2CCCO2)c2nnn(Cc3ccccc3)c2n1 (stereo unspecified) | 0.157
29 | O=C(Nc1nc2cc3c(cc2s1)OCCO3)c1cccc(S(=O)(=O)N2CCOCC2)c1 | -0.542
30 | CC1(C)CC(=O)C=C(NCCCNC2CCCCC2)C1 | -0.045
31 | COc1ccc(-c2nnco2)cc1OC | 9.98 (active)
32 | Cn1c(=O)[nH]c(=O)c2c1nc(N1CCCCCC1)n2CC(=O)c1ccccc1 | 0.0681
33 | O=C(Oc1ccccc1)c1ccc2nccnc2c1 | 0.299
34 | CN1CCN(Cc2c(O)ccc3c2oc(=O)c2ccccc23)CC1 | -0.323
35 | CC(C)C(=O)Nc1cccc(C(=O)Nc2ccc3c(c2)OCO3)c1 | -3.26 (active)
36 | O=C(c1ccc2c(c1)OCCO2)C1CCN(S(=O)(=O)c2cccc(F)c2)CC1 | 0.0652
37 | CC1(C)CC(=O)C(C=NCc2cccnc2)=C(O)C1 | 1.34
38 | Cc1ccc(S(=O)(=O)N(C)CC(=O)N2CCc3ccccc32)cc1 | 1.86
39 | CCCn1c(=O)c2[nH]c(C3CCCC3)nc2n(CCC)c1=O | 20 (active)
40 | CC(=O)NS(=O)(=O)c1ccccc1 | 0.0902
41 | O=C(Nc1c(Cl)cccc1Cl)C1CCC1 | -0.785
42 | CC(=O)N1CCc2cc(S(=O)(=O)Nc3ccccc3N3CCN(C)CC3)ccc21 | -0.699
43 | COc1ccc(OC)c(N=Cc2c(O)[nH]c3ccccc23)c1 | 1.65
44 | CCOC(=O)N1CCN(C(=O)CN(c2ccc(C)c(C)c2)S(=O)(=O)c2ccccc2)CC1 | -0.0191
45 | COCCNC(=O)COc1ccc(C)c(C)c1 | 0.751
46 | CS(=O)(=O)N(C(=O)NC(=O)NC1CCS(=O)(=O)C1)C1CCCCC1 (stereo unspecified) | -3.24 (active)

Reference: PubChem BioAssay AID641 (Vanderbilt High Throughput Screening Facility, 2007)
